# Measurements reported in PubChem BioAssay (EPA / NIEHS).
# Inconclusive results are not listed. The source made the active and inactive calls. How the source made its calls: active means hit-call score of the fitted dose curve at least 0.9, where 1 is the maximum; inconclusive means response in the unintended direction; inactive means score below 0.9.
# Molecular target: Cytochrome P450 3A4 (Homo sapiens) (UniProt P08684)
# Test: NVS_ADME_hCYP3A4: NovaScreen (NVS) CYP450-related Enzyme Activity (ADME) Assay for human CYP3A4 (AID 2283110)
# Method in brief: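 Cell-free recombinant enzyme expressed in insect cells; fluorescent substrate turnover read after 0.33 h, acetonitrile as negative control. Primary screen in duplicate at 10 uM, actives then tested in concentration series.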
# Chain of Cytochrome P450 3A4 (Homo sapiens) (P08684 whole entry, looked up): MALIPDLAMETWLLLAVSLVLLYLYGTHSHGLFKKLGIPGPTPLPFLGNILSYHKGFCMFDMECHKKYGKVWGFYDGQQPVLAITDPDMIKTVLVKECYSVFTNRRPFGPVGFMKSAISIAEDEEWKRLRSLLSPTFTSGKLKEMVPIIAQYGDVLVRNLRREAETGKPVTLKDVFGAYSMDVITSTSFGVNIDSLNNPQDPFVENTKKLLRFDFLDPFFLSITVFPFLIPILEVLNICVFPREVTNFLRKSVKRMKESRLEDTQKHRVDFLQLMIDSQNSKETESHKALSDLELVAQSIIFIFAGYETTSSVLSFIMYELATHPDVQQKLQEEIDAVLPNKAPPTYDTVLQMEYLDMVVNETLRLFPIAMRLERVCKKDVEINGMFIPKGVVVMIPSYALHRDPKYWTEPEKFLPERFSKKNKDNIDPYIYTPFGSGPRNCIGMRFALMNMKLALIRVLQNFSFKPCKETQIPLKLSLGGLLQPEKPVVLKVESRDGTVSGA
Structure (SMILES),AC50,outcome
Nc1ccc(Oc2ccc(N)cc2)cc1,7.04 µM (active),–
O=C(Nc1ccccc1)c1ccccc1I,–,inactive
CC(C)(C)C(O)(CCc1ccc(Cl)cc1)Cn1cncn1 (configuration not stated),5.27 µM (active),–
O=[N+]([O-])C(Br)(CO)CO,–,inactive
CCCCCCCCn1sccc1=O,8.75 µM (active),–
CO[C@@H]1[C@H](OC(=O)NC(=O)CCl)CC[C@]2(CO2)[C@H]1[C@@]1(C)O[C@@H]1CC=C(C)C,2.38 µM (active),–
N#CC(Br)(Br)C(N)=O,–,inactive
Oc1ccc2ccc3cccc4ccc1c2c34,6.74 µM (active),–
CCOC(=O)[C@]1(c2ccccc2)Oc2ccccc2[C@@H]1N,6.56 µM (active),–
[Cl-].[Cl-].[Hg+2],0.975 µM (active),–
O=C(N[C@H](c1ccccc1)[C@@H]1CN2CCC1CC2)c1c(Cl)ccc(C(F)(F)F)c1Cl,–,inactive
OCCOCCO,–,inactive

# Molecular target: human CYP4F12, CYP4F12 (gene 66002) (UniProt Q9HCS2)
# Test: NVS_ADME_hCYP4F12: NovaScreen (NVS) CYP450-related Enzyme Activity (ADME) Assay for human CYP4F12 (AID 2283111)
# Procedure: NVS_ADME_hCYP4F12 is a biochemical, single-readout assay that uses extracted gene-proteins in a cell-free assay. Measurements were taken 0.5 hour after chemical dosing in a 384-well plate.NVS_ADME_hCYP4F12 is one of one assay component(s) measured or calculated from the NVS_ADME_hCYP4F12 assay. It is designed to make measurements of enzyme activity, a form of enzyme reporter, as detected with fluorescence intensity signals by Fluorescence technology.Data from the assay component NVS_ADME_hCYP4F12 was analyzed into 1 assay endpoint. This assay endpoint, NVS_ADME_hCYP4F12, was analyzed in the positive analysis fitting direction relative to Acetonitrile as the negative control and baseline of activity. Using a type of enzyme reporter, loss-of-signal activity can be used to understand changes in the enzymatic activity as they relate to the gene CYP4F12. Furthermore, this assay endpoint can be referred to as a primary readout, because this assay has produced multiple assay endpoints where this one serves a enzymatic activity function. To generalize the intended target to other relatable targets, this assay endpoint is annotated to the cyp intended target family, where the subfamily is xenobiotic metabolism.
# Binding assays used specific radioligands (tritiated, iodinated) with non-radioactive competitive displacement ligands in agonist or antagonist protocols (as indicated) and various reference compounds and inhibitors to titrate specific binding to receptors and transporters. Most enzyme assays (CYPs, kinases, phosphatases, proteases, HDACs) used recombinant protein and specific substrates (fluorescence mostly, some colorimetric and radioactive) and inhibitors, followed by a biochemical separation of substrate and product. All assays for the biochemical HTS were initially run in duplicate at a single concentration (10 uM for CYP450 assays and 25 uM for all others). […] Each assay was run with positive and negative controls, and concurrent controls on every plate. The follow-up (secondary) screen tested active chemical-pairs in concentration series, as well as a few additional assays not tested in the primary screen, some selected negative inactives, and several cases re-run in the concentration series for confirmatory purposes.
# Chain of human CYP4F12, CYP4F12 (gene 66002) (Q9HCS2 whole entry, looked up): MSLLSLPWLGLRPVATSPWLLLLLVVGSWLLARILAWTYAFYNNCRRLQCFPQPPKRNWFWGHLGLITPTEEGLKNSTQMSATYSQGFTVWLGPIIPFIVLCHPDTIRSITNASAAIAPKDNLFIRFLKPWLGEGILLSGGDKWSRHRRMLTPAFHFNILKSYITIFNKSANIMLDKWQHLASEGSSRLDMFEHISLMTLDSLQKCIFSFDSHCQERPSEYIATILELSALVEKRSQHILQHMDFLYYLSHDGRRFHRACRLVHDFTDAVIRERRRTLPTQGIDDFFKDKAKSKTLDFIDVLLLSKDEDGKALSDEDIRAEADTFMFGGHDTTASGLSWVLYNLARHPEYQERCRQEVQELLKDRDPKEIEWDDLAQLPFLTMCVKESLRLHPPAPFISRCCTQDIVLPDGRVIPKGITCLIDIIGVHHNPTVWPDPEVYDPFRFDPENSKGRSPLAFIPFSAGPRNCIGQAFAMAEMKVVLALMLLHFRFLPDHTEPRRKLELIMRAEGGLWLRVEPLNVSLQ
Structure (SMILES),AC50,outcome
CCN(CC)N=O,6.21 µM (active),–
CCOc1cccc(C2(N3CCN(c4ccccc4)CC3)CCC(C)CC2)c1 (configuration not stated),4.36 µM (active),–
Clc1ccccc1Cl,1.91 µM (active),–
Nc1ccc(N=Nc2ccccc2)cc1,–,inactive
Cc1ccc([N+](=O)[O-])cc1,–,inactive

# Molecular target: Cytochrome P450 2C19 (Homo sapiens) (UniProt P33261)
# Test: NVS_ADME_hCYP2C19: NovaScreen (NVS) CYP450-related Enzyme Activity (ADME) Assay for human CYP2C19 (AID 2283113);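 on AC50: potency for inhibition seen as loss of fluorescent signal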
# Method in brief: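 Fluorescence intensity was measured 1 hour after chemicals were added to insect-cell-derived recombinant CYP2C19 with fluorogenic substrate. Decreased signal versus acetonitrile control was taken as reduced enzyme activity; initial testing used 10 uM in duplicate.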
Structure (SMILES),outcome,AC50
Nc1ccc(Oc2ccc(N)cc2)cc1,inactive,–
CCCCOC(=O)c1ccccc1C(=O)OCc1ccccc1,–,2.72 µM (active)
O=C(Nc1ccccc1)c1ccccc1I,–,4.95 µM (active)
CC(C)(C)C(O)(CCc1ccc(Cl)cc1)Cn1cncn1 (configuration not stated),–,0.698 µM (active)
O=[N+]([O-])C(Br)(CO)CO,–,1.93 µM (active)
CCCCCCCCn1sccc1=O,–,6.04 µM (active)
Cc1cc(N=Nc2ccccc2C)ccc1N,–,2.69 µM (active)
CO[C@@H]1[C@H](OC(=O)NC(=O)CCl)CC[C@]2(CO2)[C@H]1[C@@]1(C)O[C@@H]1CC=C(C)C,–,2.21 µM (active)
COP(=S)(OC)SCN1C(=O)c2ccccc2C1=O,–,0.593 µM (active)
Nc1ccc(N=Nc2ccccc2)cc1,–,6.47 µM (active)
CCOC(=O)[C@]1(c2ccccc2)Oc2ccccc2[C@@H]1N,–,2.09 µM (active)
[Cl-].[Cl-].[Hg+2],–,0.812 µM (active)

# Molecular target: human Acetylcholinesterase (AChE), ACHE (gene 43) (UniProt P22303)
# Test: NVS_ENZ_hAChE: NovaScreen (NVS) Enzymatic Assay for human Acetylcholinesterase (AChE) (AID 2283129)
# Method in brief: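 Cell-free colorimetric enzyme-activity assay; compounds read 0.33 hour after dosing, loss of signal vs DMSO baseline. Primary screen in duplicate at 25 uM single concentration, with active compounds retested in concentration series.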
# Chain of human Acetylcholinesterase (AChE), ACHE (gene 43) (P22303 whole entry, looked up): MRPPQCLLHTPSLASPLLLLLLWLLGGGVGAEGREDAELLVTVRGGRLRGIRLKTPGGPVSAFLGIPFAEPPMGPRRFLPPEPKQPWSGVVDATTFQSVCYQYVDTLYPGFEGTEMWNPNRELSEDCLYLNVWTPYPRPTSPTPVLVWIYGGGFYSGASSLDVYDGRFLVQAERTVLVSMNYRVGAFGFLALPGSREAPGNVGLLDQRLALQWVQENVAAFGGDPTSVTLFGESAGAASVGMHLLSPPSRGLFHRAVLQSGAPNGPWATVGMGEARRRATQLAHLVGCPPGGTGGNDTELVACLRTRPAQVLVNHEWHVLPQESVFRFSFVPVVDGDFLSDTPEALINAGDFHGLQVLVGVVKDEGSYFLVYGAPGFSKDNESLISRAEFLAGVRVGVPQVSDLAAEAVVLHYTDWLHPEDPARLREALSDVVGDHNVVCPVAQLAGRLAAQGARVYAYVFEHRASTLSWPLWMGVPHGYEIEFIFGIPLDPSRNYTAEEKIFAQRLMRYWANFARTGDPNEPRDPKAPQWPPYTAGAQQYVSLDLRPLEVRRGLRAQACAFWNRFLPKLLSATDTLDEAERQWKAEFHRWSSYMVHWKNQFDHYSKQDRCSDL
row,Structure (SMILES),AC50
1,O=[N+]([O-])C(Br)(CO)CO,29.5 µM (active)
2,Oc1ccc2ccc3cccc4ccc1c2c34,7.92 µM (active)
3,CCOC(=O)[C@]1(c2ccccc2)Oc2ccccc2[C@@H]1N,24.3 µM (active)
